Sampled rows, rich in hits. Any-hit rate of the full collection: about 2.1%.
Efa HMGR inh = E. faecalis class II HMG-CoA reductase inhibition; purified E. faecalis HMGR, NADPH absorbance 340 nm kinetic; inhibition, % at 10 µM; 190,000 tested, 0.41% active; AID 1066;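 active = inhibition above a set limit, the median over all tested compounds plus 3 SD, cut at about 9.5% in these data; inconclusive = no clear call, values can overlap the other calls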;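 also: enzyme runs in reverse so mevalonate oxidation gives rising NADPH absorbance; 0% = complete reaction with DMSO and 100% = background rate lacking mevalonate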
HSV replic up = HSV replication enhancement. HSV replication augmentation in cells, fold increase. maximum fold increase. 220,000 tested, 0.005% active. AID 1956; in the data active = maximum fold increase above about 1.5; inconclusive = no clear call, values can overlap the other calls; tested in PC3 cells
Arbovirus anti = blocks arbovirus infection. arbovirus infection cell-based antiviral screen. inhibition, % at 10 µM. 200,000 tested, 0.37% active; in the data active = inhibition above about 30%
m-calpain inh = inhibitors of pig calpain II; 220,000 tested, 0.37% active; purified calpain II, fluorogenic peptide substrate, 30 min; inhibition, % at 16 µM;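 active = inhibition above about 50%, limit read from the data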
ROMK mod = modulates human ROMK potassium channel activity | Tet-inducible ROMK, thallium flux fluorescence; actives lie on both sides | P48048 | 130,000 tested, 2% active | B-score at 10 µM;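 active = signal ratio slope over the read window, or its plate-corrected B-score, at least 3 SD from the plate mean, either direction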;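 also: B-score of the F/F0 ratio slope over 7 to 12 s after thallium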
Target sequence (P48048 whole entry, looked up): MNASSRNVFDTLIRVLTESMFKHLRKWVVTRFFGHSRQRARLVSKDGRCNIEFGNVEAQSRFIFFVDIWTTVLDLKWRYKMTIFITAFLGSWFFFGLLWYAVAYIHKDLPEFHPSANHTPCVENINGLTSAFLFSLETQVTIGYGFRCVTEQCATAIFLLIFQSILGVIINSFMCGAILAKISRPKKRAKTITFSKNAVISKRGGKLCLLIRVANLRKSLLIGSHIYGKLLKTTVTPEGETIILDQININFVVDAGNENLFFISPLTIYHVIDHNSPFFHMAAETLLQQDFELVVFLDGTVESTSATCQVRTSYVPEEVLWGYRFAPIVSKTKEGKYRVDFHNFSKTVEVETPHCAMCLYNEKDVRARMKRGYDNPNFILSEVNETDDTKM
Numbers without * were called inactive; i = inactive; u = inconclusive; x = no result shown.

SMILES | Efa HMGR inh | HSV replic up | Arbovirus anti | m-calpain inh | ROMK mod
CCc1ccc(/C=N/NC(=O)c2cc(C3CC3)nc3ccccc23)s1 | -5 | i | -8 | -20 | 3.2*
O=C(O)c1ccc(NC2=C(Cl)C(=O)c3ccccc3C2=O)cc1 | x | i | x | 58* | 0.73
O=C(O)C1CC=CCC1C(=O)NNc1ccccc1 (configuration not stated) | -2 | i | -28 | -16 | 0.72
CC(C)Nc1nc(NNc2nc(Cl)nc(NC(C)(C)C)n2)nc(NC(C)C)n1 | x | i | x | 32 | x
Cn1ncc2c(=O)[nH]cnc21 | -3 | i | 14 | -3 | 0.076
COc1ccc(N/N=C(/C#N)S(=O)(=O)C(C)(C)C)cc1 | 0 | i | 5 | 23 | -1.9
Cc1ccc2nc(NC(=O)C3CCN(S(=O)(=O)c4cnc[nH]4)CC3)sc2c1 | 5 | i | 31* | -16 | 0.046
Cc1cccc(C)c1NC(=S)N1CC(C)OC(C)C1 (configuration not stated) | x | i | x | 12 | x
O=C1/C(=C/c2cccnc2)Sc2ccccc21 | 1 | i | 0 | 3 | -4.5*
O=C(c1ncc[nH]1)c1cccs1 | x | i | x | 16 | x
Cc1c(NC(=O)CN2C(=O)NC3(CCCCC3)C2=O)c(=O)n(-c2ccccc2)n1C | 1 | i | 9 | -25 | -0.25
CCCn1c(=S)[nH]c2cc(C(=O)N3CCN(c4ccccc4OC)CC3)ccc2c1=O | -2 | i | -7 | -12 | x
CC(C)CC(O)(CC(C)C)C(=O)NNc1ccccc1 | 15* | i | -33 | -6 | -0.023
Cc1ccc(C(=O)O)cc1-c1ccc(/C=C2/NC(=O)N(c3ccccc3)C2=O)o1 | -5 | i | 40* | -116 | 1.5
Cc1cccc(C(=O)NC(=S)NNC(=O)COc2c(C)cccc2C)c1 | 0 | i | -17 | -36 | 2.7*
Cc1nc(N2CCN(c3ccccc3)CC2)nc2c1C(=O)CC(C)C2 (configuration not stated) | -4 | i | -9 | 72* | x
O=c1[nH]ncc2c3ccccc3n(Cc3cccc(Cl)c3)c12 | 16* | i | 3 | 5 | -0.39
O=C(NC(=S)Nc1ccccc1Cl)c1csnn1 | -3 | i | 5 | 26 | x
CCC(C)n1c(=S)[nH]c2c(sc3ccc([N+](=O)[O-])cc32)c1=O (configuration not stated) | -12 | i | -3 | 19 | 5.3*
COC(=O)c1ccccc1NC(=O)CSc1nc2cccnc2n1C | -3 | i | 2 | 25 | -0.79
Cc1nnc(SCC(=O)NCCc2ccccc2)s1 | 0 | i | -35 | -8 | 0.61
O=C1c2c(O)cc(O)cc2O[C@@]12c1c(cc(O)c3c1O[C@H](c1ccc(O)cc1)[C@@H](O)C3)O[C@@H]2c1ccc(O)cc1 | 9.6* | i | 1 | -54 | -0.025
CCC1CCCCN1C(=O)CCn1ccnc1 (configuration not stated) | 15* | i | 2 | -5 | 0.8
CCN(CC)N=Nc1ccc(S(N)(=O)=O)cc1 | 10* | i | -5 | -20 | -0.037
O=C(c1ccc(OC2CCN(Cc3ccccn3)CC2)cc1)N1CCCCO1 | -10 | i | 1 | 0 | 1.1
SMILES | Efa HMGR inh | HSV replic up | Arbovirus anti | m-calpain inh | ROMK mod
Cn1nc(C(F)(F)F)c2cc(NC(=O)OCc3ccc(F)cc3)sc21 | 4 | i | -25 | 90* | x
Cc1ccc(-c2csc(=S)[nH]2)cc1 | 0 | i | 1 | 4 | 10*
CC(=O)[C@@]1(O)CC[C@H]2[C@@H]3CCC4=CC(=O)CC[C@]4(C)[C@H]3CC[C@@]21C | 12* | i | -6 | 6 | x
CC1(C)N([O-])C(c2ccccc2)=C[N+](=O)C1(C)C | -2 | i | -2 | -35 | x
CC(C)c1ccc(OCc2ccc(C(=O)NN3CCN(C)CC3)o2)cc1 | -3 | i | -21 | 26 | 0.041
O=C(CCc1nnc(CCCc2ccccc2)o1)NCCc1ccccc1 | 15* | i | 1 | -11 | -0.21
N#CC(C#N)=Cc1cc2ccccc2nc1N1CCOCC1 | 14* | i | 4 | -30 | x
CCOC(=O)C1=NN(c2ccccc2)C2C(=O)N(c3ccccc3OC)C(=O)C12 (configuration not stated) | x | i | x | -27 | x
CC(=O)/C(=N\Nc1ccc(C)cc1)Sc1nncn1C | -3 | i | -32 | 25 | 0.17
C=CCn1c(SCC(N)=O)nnc1-c1cnccn1 | x | i | x | -10 | 0.53
COc1ccc(N(CC(=O)Nc2cc(C)ccc2C)S(=O)(=O)c2ccccc2[N+](=O)[O-])c(OC)c1 | -2 | i | 0 | -54 | -0.17
COc1ccc(OC)c(NC(=O)COC(=O)CSc2ccc(Cl)cc2)c1 | -9 | i | 1 | 90* | 0.032
COc1ccc(/C=C/C(=O)NC(=S)Nc2cc3oc4ccccc4c3cc2OC)cc1 | -7 | i | -4 | 62* | x
COc1ccc(C2C=C(c3ccc(Br)cc3)Nc3nc(N4C(=O)CCC4=O)nn32)cc1 (configuration not stated) | -8 | u | 16 | -401 | x
Cc1noc(C)c1CSc1nc2ccccc2c(=O)n1-c1ccc(F)cc1F | -4 | x | -16 | 77* | x
CC(/C=N/n1c(-c2ccco2)n[nH]c1=S)=C\c1ccco1 | 1 | i | -6 | -3 | x
C#CCOCCOCCOCCNc1nc(N2CCN(C(=O)C(Cc3cc4ccccc4[nH]3)n3cc(C(N)Cc4ccc(O)cc4)nn3)CC2)nc(N2CCN(C(=O)C(Cc3cc4ccccc4[nH]3)n3cc(C(N)Cc4ccc(O)cc4)nn3)CC2)n1 (configuration not stated) | -4 | x | -6 | -37 | x
COc1ccc(NC(=O)Cc2coc3cc(C)ccc23)cn1 | 3 | i | 2 | 8 | -0.32
CCN(CC)C(=S)NC(=O)c1cccnc1 | 18* | i | 19 | -21 | 0.51
COc1ccccc1/C=N/NC(=O)COCC(=O)N/N=C/c1ccccc1OC | 2 | i | -1 | 29 | -1
Cc1ccccc1CN(C)CC(=O)NC(C)CCc1ccccc1 (configuration not stated) | x | i | -16 | 17 | -1
Cc1ccc(C(=O)Nc2ncc(C)s2)o1 | -8 | i | -4 | 9 | x
CCOC(=O)c1cnc2c(-c3ccc(F)cc3)cnn2c1C(F)(F)F | 2 | i | 62* | -414 | -2.3
O=C(Nc1nc(-c2ccc(Cl)cc2Cl)cs1)c1ccc(OCC2CCCO2)cc1 (configuration not stated) | -2 | i | 68* | -13 | 1.1
Nc1ccc(S(=O)(=O)C(F)(F)F)cc1N | -3 | i | 8 | -12 | -0.014
SMILES | Efa HMGR inh | HSV replic up | Arbovirus anti | m-calpain inh | ROMK mod
Cc1ccc(N2C(=O)N(CC(=O)C(C)(C)C)c3ccccc3S2(=O)=O)cc1 | 6 | i | 13 | 3 | 0.65
O=C(NC(=S)N1CCN(c2nc(-c3ccccc3)cs2)CC1)c1cncc(Br)c1 | 5 | i | -15 | -105 | 4.8*
CCN(CC)Cc1c(C(=O)N2CCc3ccccc3C2)nc2ccc(Cl)cn12 | 17* | i | 3 | -20 | 0.82
COc1ccc(S(=O)(=O)N2CCCC2C(=O)n2nc(C)cc2C)cc1 (configuration not stated) | -4 | i | -9 | 28 | 0.018
CN(C)S(=O)(=O)c1cccc(NC(=O)Cn2cc(C(F)(F)F)cc(Cl)c2=O)c1 | 16* | i | 9 | -15 | 0.16
COc1ccccc1NC(=O)COC(=O)C12CC3CC(CC(Cl)(C3)C1)C2 | -5 | i | 2 | 62* | -2.2
CCOC(=O)CSc1n[nH]c(NC(=O)NC(C)C)n1 | -1 | i | 5 | -15 | 0.97

From PubChem
